Assay outcomes as filed in PubChem.
FBA Mtb inh: inhibitors of M. tuberculosis fructose-bisphosphate aldolase. P9WQA3. purified M. tuberculosis FBA, fluorescence read-out. inhibition, % at 1 µM. 360,000 compounds, 2.3% hits. AID 588726
Target sequence (P9WQA3 whole entry, looked up): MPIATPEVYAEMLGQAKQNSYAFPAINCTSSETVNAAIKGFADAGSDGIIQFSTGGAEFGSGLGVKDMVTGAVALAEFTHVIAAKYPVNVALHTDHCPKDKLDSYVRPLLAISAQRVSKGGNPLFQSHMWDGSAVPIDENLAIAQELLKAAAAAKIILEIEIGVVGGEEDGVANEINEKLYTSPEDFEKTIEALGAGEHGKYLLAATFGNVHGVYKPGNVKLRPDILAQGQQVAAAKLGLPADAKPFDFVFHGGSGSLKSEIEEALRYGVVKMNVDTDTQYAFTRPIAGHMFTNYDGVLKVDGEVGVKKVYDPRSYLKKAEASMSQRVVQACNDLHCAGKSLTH
FadD28 binding: M. tuberculosis FadD28 bisubstrate binding inhibition | inhibition, % at 12.5 µM | 360,000 compounds, 0.22% hits | FadD28 bisubstrate probe binding, fluorescence polarization | AID 588549; in the data active means inhibition above about 8.5%, passing the limit was not always enough
GDH-TPI counter-1: counter-screen for M. tuberculosis FBA inhibitors: GDH-TPI coupled enzymes. GDH-TPI coupled enzyme counterscreen, NADH absorbance. inhibition, % at 4.8 µM. AID 588335. 360,000 compounds, 1.2% hits; in the data active means inhibition above about 30%
SARS 3CLpro inh: SARS-CoV 3CLpro protease inhibition. P0C6X7. recombinant SARS-CoV 3CLpro, quenched FRET peptide cleavage. inhibition, % at 6 µM. 290,000 compounds, 0.14% hits. AID 1706; in the data active means inhibition above about 12%
BioA inh: blocks M. tuberculosis BioA enzyme activity. purified M. tuberculosis BioA enzyme, plate reader. 360,000 compounds, 0.096% hits. inhibition, % at 9.99 µM; in the data active means inhibition above about 40%
Mtb FBA inh conf: Mtb FBA inhibition, confirmed | shares compounds with FBA Mtb inh | purified M. tuberculosis FBA, fluorescence read-out | inhibition, % at 1 µM | 5,600 compounds, 78% hits | AID 651616
GDH-TPI counter-2: inhibits GDH-TPI coupling enzymes, flagging Mtb FBA hits; shares compounds with FBA Mtb inh; GDH-TPI coupled enzyme counterscreen, fluorescence; inhibition, % at 1 µM; 5,600 compounds, 81% hits; in the data active means inhibition above about 10%
GDH-TPI DR: counter-screen for M. tuberculosis FBA inhibitors: GDH-TPI dose response; shares compounds with FBA Mtb inh; 170 compounds, 79% hits; IC50, µM; GDH-TPI coupled enzyme assay, fluorescence, artifact counterscreen; call rule not given here
Of the large screens only hits and unclear results are named; the others gave an inactive call (follow-up assays come after a bar, where shown). Compounds with a hit are over-represented: about 3.1% of the library has one in this group of screens. Unless noted, no stated cut-off is given here; in the data, active means inhibition above about 27%; inactive means the rest.

CN1C(=O)c2cc(NC(=O)c3ccccc3)ccc2OC[C@H]2O[C@H](CC(=O)NC3CCCC3)CC[C@H]21	none (no result: FBA Mtb inh, FadD28 binding, GDH-TPI counter-1, SARS 3CLpro inh)
C[C@@H]1CN([C@H](C)CO)C(=O)c2cc(-c3ccncc3)cnc2O[C@@H]1CN(C)C(=O)NC1CCCC1	none (no result: FBA Mtb inh, FadD28 binding, GDH-TPI counter-1, SARS 3CLpro inh)
O=C(Nc1ccc(C(F)(F)F)cc1)N[C@H]1CC[C@@H](CCNC(=O)c2ccccc2F)O[C@H]1CO	none (no result: FBA Mtb inh, FadD28 binding, GDH-TPI counter-1, SARS 3CLpro inh)
OCc1ccccc1-c1nc(NCc2ccccc2)nc2ccsc12	FBA Mtb inh 62.9 (no result: SARS 3CLpro inh) | Mtb FBA inh conf inactive | GDH-TPI counter-2 inactive
O=C(C[C@H]1C[C@@H]2c3cc(NC(=O)Nc4ccccc4F)ccc3O[C@@H]2[C@H](CO)O1)NCC(F)(F)F	none (no result: FBA Mtb inh, FadD28 binding, GDH-TPI counter-1, SARS 3CLpro inh)
CC(C)=CC(=O)O[C@@H]1Cc2cc3ccc(=O)oc3cc2OC1(C)C	FBA Mtb inh 34 (no result: SARS 3CLpro inh) | Mtb FBA inh conf active | GDH-TPI counter-2 active
CCCN(CCC)CCNC(=O)c1cc2c(-c3ccc(Cl)cc3)nn(C)c2s1	FBA Mtb inh 50 | Mtb FBA inh conf 163 | GDH-TPI counter-2 120
O=C(c1ccc2nc3ccc(Cl)cc3c(=O)n2c1)N1CCOCC1	FBA Mtb inh 93 | Mtb FBA inh conf active | GDH-TPI counter-2 active
CCOC(=O)CCC(NC(=O)c1ccc(NCN2C(=O)CCC2=O)cc1)C(=O)OCC (configuration not stated)	none
CCOC(=O)C1CCN(C(=O)CCc2c(C)nc3cc(-c4ccc(OC)cc4OC)nn3c2C)CC1	FBA Mtb inh 50 (no result: BioA inh) | Mtb FBA inh conf 100 | GDH-TPI counter-2 68
C=CCCCCc1nc2ccccc2c(=O)n1N	none (no result: BioA inh)
COCC(=O)N(C)C[C@H]1Oc2cc(C#CCN(C)C)ccc2S(=O)(=O)N([C@@H](C)CO)C[C@H]1C	none (no result: FBA Mtb inh, FadD28 binding, GDH-TPI counter-1, SARS 3CLpro inh)
C[C@H](CO)N1C[C@H](C)[C@@H](CN(C)C(=O)Nc2ccc3c(c2)OCO3)OCCCC[C@H](C)Oc2ccc(NC(=O)c3ccncc3)cc2C1=O	none (no result: FBA Mtb inh, FadD28 binding, GDH-TPI counter-1, SARS 3CLpro inh)
COC(=O)C1CCN(Cc2cc(=O)oc3cc(OC)ccc23)CC1	none
CCCC#Cc1ccc2c(c1)O[C@@H](CN(C)C(=O)Nc1ccc(OC)cc1)[C@H](C)CN([C@H](C)CO)S2(=O)=O	none (no result: FBA Mtb inh, FadD28 binding, GDH-TPI counter-1, SARS 3CLpro inh)
Cc1ccc(-c2cc3ccccc3nc2N)cc1	FBA Mtb inh 46 (no result: FadD28 binding) | Mtb FBA inh conf 88 | GDH-TPI counter-2 80
Cc1nn(C)cc1-c1cc(C(=O)O)c2ccccc2n1	FBA Mtb inh 82 (no result: BioA inh) | Mtb FBA inh conf inactive | GDH-TPI counter-2 inactive | GDH-TPI DR 3.3
COc1ccc(-c2ccc3c(c2)O[C@@H](CN(C)Cc2cccnc2)[C@@H](C)CN([C@H](C)CO)S3(=O)=O)cc1	none (no result: FBA Mtb inh, FadD28 binding, GDH-TPI counter-1, SARS 3CLpro inh)
O=C(O)CCc1nn2cc(-c3ccccc3)nc2[nH]c1=O	FBA Mtb inh 45 | Mtb FBA inh conf 113 | GDH-TPI counter-2 92
COc1ccc(-c2noc(-c3cc4ccccc4oc3=O)n2)cc1	none (no result: FBA Mtb inh, FadD28 binding, GDH-TPI counter-1, BioA inh)
O=c1oc2cc(OCc3nn[nH]n3)ccc2c2c1CCCC2	FBA Mtb inh 89 | Mtb FBA inh conf inactive | GDH-TPI counter-2 inactive
Cc1nnc(NC(=O)c2ccco2)s1	none
O=c1oc(Nc2cccc(F)c2)nc2ccccc12	FBA Mtb inh 36 | Mtb FBA inh conf 96 | GDH-TPI counter-2 79
O=C(NCc1ccco1)c1ccc2c(c1)N(Cc1ccccc1)CCS2	FBA Mtb inh 51 (no result: BioA inh) | Mtb FBA inh conf 115 | GDH-TPI counter-2 82
CCCNC(=O)Nc1ccc2c(c1)C(=O)N(C)C[C@@H](OC)[C@@H](C)CN(C(C)=O)[C@@H](C)CO2	none (no result: FBA Mtb inh, FadD28 binding, GDH-TPI counter-1, SARS 3CLpro inh)
CSc1ccc(/C=C/C(=O)OCC(=O)N2CCCCCC2)cc1	FBA Mtb inh 81, GDH-TPI counter-1 43 (no result: SARS 3CLpro inh) | Mtb FBA inh conf active | GDH-TPI counter-2 active
Cc1nn2cc(-c3ccccc3)nc2[nH]c1=O	FBA Mtb inh 37 (no result: BioA inh) | Mtb FBA inh conf 79 | GDH-TPI counter-2 81
CCOC(=O)c1[nH]c2ccc(OCC)cc2c1NC(=O)CN1CCCC(C)C1 (configuration not stated)	FBA Mtb inh 38 | Mtb FBA inh conf 49 | GDH-TPI counter-2 47
COc1ccccc1NC(=O)N(C)C[C@H]1OCc2ccccc2-c2ccccc2C(=O)N([C@H](C)CO)C[C@H]1C	none (no result: FBA Mtb inh, FadD28 binding, GDH-TPI counter-1, SARS 3CLpro inh)
